Five compounds from PubChem BioAssay can be followed below.

SMILES strings stand for the structures. Calls of active or inactive are those of the source. Unless noted, how the calls were made is not given here.

Test [1] has as its system Wnt5a (protein binding on small-molecule microarray). As to the kind of experiment: small molecules binding Wnt5a protein – biophysical, small-molecule microarray, 635/667 nm fluorescence, primary screen (AID 1142).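 Further: fluorescence read at 667 nm with signal to noise per printed feature.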 As to conditions: 635 nm fluorescence, higher = more signal.
Test [2] in a line: ATP-based viability of Huh7 replicon cells – cell-based, CellTiter-Glo luminescence, basal, 48 h, cytotoxicity control for HCV replication inhibitor project, primary screen (AID 1143).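 Further: Huh7 hepatoma cells carrying a hepatitis C replication reporter with no stimulus; test concentration not given here.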 As to conditions: higher = more signal, called active from +8 up or from −8 down.
Test [3] is described as follows: Pseudomonas biofilm growth suppression – PAO1 strain, BacTiter-Glo luminescence, LB-PBS, primary screen (AID 1144). As to conditions: P. aeruginosa PAO1 biofilm, 12 h, higher = more signal.
Test [4] is described as follows: basal CRE-LacZ reporter activity in PC12 – cell-based, unstimulated, primary screen (AID 1145). As to conditions: no forskolin, luminescence, 4.5 h, higher = more signal, called active from +8 up or from −8 down.
Test [5] is described as follows: forskolin-driven CRE-LacZ activity in PC12 – cell-based, CRE-LacZ reporter, forskolin-stimulated, primary screen (AID 1146).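 Further: PC12 cells with 6xCRE LacZ reporter stimulated by forskolin 10 µM; beta-galactosidase reporter signal reflecting CREB driven transcription.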 As to conditions: luminescence, 4.5 h, higher = more signal, called active from +8 up or from −8 down.
Test [6] concerns the target Streptavidin (Streptomyces avidinii) (UniProt P22629). Kind of test: compounds binding control protein streptavidin – biophysical, small-molecule microarray, 635/667 nm fluorescence, artefact control for SMM compound annotation, primary screen (AID 1147).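 Further: signal reflects streptavidin binding to arrayed compounds as a control protein.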 As to conditions: higher = more signal.
The nature of test [7]: probe aInhba binding on compound microarray – biochemical, small-molecule microarray, 635/667 nm fluorescence, primary screen (AID 1148).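 Further: score merges 667nm spot fluorescence with signal-to-noise for antibody binding to printed compounds.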 The conditions noted are these: higher = more signal.
Test [8] deals with Torsin-1A (Homo sapiens) (UniProt O14656). Kind of test: TOR1A wild-type binding on microarray – cell lysate, small-molecule microarray, lysate, 635/667 nm, primary screen (AID 1149). As to conditions: COS7 hTOR1A-WT lysate, 635 nm fluorescence, higher = more signal.
For test [9] the target is unchanged. Kind of test: torsin A mutant lysate binding on microarrays – cell lysate, small-molecule microarray, COS7 lysate, 635/667 nm fluorescence, primary screen (AID 1150).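 Further: score pools 667 nm emission and signal to noise measuring lysate protein binding.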 As to conditions: COS7 hTOR1A mutant lysate, 635 nm fluorescence, higher = more signal.
In test [10] the test system is Sonic hedgehog protein (Shh). As to the kind of experiment: Sonic hedgehog microarray binding compounds – biochemical, small-molecule microarray, 635/667 nm fluorescence, primary screen (AID 1151).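 Further: Shh protein binding to compounds spotted on small-molecule microarray slides; score combines spot fluorescence intensity with signal-to-noise across triplicate slides.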 The conditions noted are these: 635 nm fluorescence, higher = more signal.
Test [11] can be described thus: optical density shifts of acrAB sulA E. coli – strain DRC41, OD650, 48 h, E. coli filamentation inducer project, primary screen (AID 1152).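 Further: E. coli MC1000 strain DRC41 lacking acrAB efflux pump and sulA.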 As to conditions: higher = more signal, called active from +8 up or from −8 down.
The nature of test [12]: probe aLefty1 binding on compound microarray – biochemical, small-molecule microarray, 635/667 nm fluorescence, primary screen (AID 1153).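 Further: score merges spot fluorescence with signal-to-noise ratio from the scanned slide images.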 As to conditions: higher = more signal.
The nature of test [13]: plasmodial surface anion channel blockers, osmotic lysis – cell-based, P. falciparum Indochina, OD700, 1 h, primary screen (AID 1154). As to conditions: P. falciparum Indochina infected RBC osmotic lysis, higher = more signal, called active from +8 up or from −8 down.
Test [14] is described as follows: plasmodial surface anion channel blockers, osmotic lysis – cell-based, P. falciparum Indochina, OD700, 2 h, primary screen (AID 1155).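 Further: lysis reports solute entry through the parasite surface anion channel PSAC.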 As to conditions: P. falciparum Indochina infected erythrocytes, higher = more signal, called active from +8 up or from −8 down.
Test [15] can be described thus: changes in parasitized red cell lysis, either direction – P. falciparum Indochina, OD700, 3 h, PSAC antagonist project, primary screen (AID 1156). As to conditions: P. falciparum-infected erythrocytes, osmotic lysis, higher = more signal, called active from +8 up or from −8 down.
Test [16] is described as follows: plasmodial surface anion channel blockers, osmotic lysis – cell-based, P. falciparum Indochina, OD700, 18 h, primary screen (AID 1157). The conditions noted are these: P. falciparum Indochina infected erythrocytes, osmotic lysis OD700, 18 h; higher = more signal, called active from +8 up or from −8 down.
Test [17] can be described thus: S6 kinase pathway phospho-S6 level changes – cell-based, A549, cytoblot, luminescence, serum-stimulated, primary screen (AID 1158).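 Further: serum-stimulated A549 lung adenocarcinoma cells; signal is phosphorylated S6 detected by cytoblot immunostaining with HRP secondary.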 As to conditions: 5 h, higher = more signal.
Test [18] concerns the target NADPH oxidase 2 (Homo sapiens) (UniProt P04839). Kind of test: compounds shifting NOX2 Amplex Red fluorescence – cell-based, HEK293-NOX2, PMA-stimulated, NOX inhibitor project, primary screen (AID 1159). Further: test concentration not given here. The conditions noted are these: 45 min, higher = more signal, called active from +8 up or from −8 down.
Test [19] concerns the target NADPH oxidase 4 (Homo sapiens) (UniProt Q9NPH5). As to the kind of experiment: compounds shifting NOX4 Amplex Red fluorescence – cell-based, HEK293-NOX4, tetracycline-induced, NOX inhibitor project, primary screen (AID 1160). The conditions noted are these: HEK293-NOX4, Amplex Red H2O2 fluorescence, 45 min; higher = more signal, called active from +8 up or from −8 down.

The target of test [20] is NADPH oxidase 5 (Homo sapiens) (UniProt Q96PH1). As to the kind of experiment: compounds shifting NOX5 Amplex Red fluorescence – cell-based, HEK293-NOX5, NOX inhibitor project, primary screen (AID 1161). The conditions noted are these: HEK293-NOX5, ionomycin, 45 min, higher = more signal.
NADPH oxidase 5 (Homo sapiens), sequence (Q96PH1 whole entry, looked up): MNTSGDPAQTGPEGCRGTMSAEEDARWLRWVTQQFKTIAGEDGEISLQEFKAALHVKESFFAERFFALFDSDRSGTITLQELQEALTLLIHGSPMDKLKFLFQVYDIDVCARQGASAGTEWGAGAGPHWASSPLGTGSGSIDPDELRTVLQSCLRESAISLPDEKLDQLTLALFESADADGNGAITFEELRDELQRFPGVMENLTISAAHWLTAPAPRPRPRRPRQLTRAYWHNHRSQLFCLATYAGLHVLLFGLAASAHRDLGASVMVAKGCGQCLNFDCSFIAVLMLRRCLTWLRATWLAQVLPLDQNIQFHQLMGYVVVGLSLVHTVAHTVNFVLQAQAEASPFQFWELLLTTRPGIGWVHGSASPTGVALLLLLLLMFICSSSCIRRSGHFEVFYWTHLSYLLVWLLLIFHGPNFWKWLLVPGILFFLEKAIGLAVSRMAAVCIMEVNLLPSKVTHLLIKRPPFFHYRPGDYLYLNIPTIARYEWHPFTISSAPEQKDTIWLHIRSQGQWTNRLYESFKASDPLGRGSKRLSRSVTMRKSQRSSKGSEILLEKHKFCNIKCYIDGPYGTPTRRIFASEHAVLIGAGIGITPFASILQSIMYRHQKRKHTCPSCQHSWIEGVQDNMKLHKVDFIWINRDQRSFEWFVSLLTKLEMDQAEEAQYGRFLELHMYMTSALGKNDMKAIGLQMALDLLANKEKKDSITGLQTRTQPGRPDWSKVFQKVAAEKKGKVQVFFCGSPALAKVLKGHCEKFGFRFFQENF

NADPH oxidase 2 (Homo sapiens), sequence (P04839 whole entry, looked up): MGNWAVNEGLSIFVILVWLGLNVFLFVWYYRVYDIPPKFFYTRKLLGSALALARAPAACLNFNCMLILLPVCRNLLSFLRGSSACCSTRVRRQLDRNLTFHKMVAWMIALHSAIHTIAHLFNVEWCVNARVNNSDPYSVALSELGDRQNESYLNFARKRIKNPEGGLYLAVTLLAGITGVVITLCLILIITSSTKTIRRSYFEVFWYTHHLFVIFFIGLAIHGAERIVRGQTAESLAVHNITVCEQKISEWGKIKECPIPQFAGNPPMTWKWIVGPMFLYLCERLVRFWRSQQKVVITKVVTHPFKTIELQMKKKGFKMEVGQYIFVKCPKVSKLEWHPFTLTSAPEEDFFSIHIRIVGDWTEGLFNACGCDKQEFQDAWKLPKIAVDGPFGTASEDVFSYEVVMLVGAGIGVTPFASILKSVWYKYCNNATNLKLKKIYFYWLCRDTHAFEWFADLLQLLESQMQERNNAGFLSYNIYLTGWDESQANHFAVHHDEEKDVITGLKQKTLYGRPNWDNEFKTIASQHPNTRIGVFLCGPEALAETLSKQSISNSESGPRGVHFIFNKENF
Streptavidin (Streptomyces avidinii), sequence (P22629 whole entry, looked up): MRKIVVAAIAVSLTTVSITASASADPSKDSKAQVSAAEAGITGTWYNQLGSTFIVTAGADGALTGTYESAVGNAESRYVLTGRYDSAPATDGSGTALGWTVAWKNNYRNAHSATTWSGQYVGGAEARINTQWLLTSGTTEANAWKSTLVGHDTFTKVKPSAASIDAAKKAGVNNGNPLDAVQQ
Torsin-1A (Homo sapiens), sequence (O14656 whole entry, looked up): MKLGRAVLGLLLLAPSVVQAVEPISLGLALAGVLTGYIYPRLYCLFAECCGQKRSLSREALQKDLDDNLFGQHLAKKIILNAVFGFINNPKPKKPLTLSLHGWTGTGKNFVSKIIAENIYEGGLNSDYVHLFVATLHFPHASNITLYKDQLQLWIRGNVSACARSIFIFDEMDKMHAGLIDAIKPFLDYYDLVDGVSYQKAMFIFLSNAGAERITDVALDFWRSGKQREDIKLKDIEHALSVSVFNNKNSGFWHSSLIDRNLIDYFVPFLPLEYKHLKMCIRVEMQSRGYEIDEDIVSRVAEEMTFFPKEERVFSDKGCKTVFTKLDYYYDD
NADPH oxidase 4 (Homo sapiens), sequence (Q9NPH5 whole entry, looked up): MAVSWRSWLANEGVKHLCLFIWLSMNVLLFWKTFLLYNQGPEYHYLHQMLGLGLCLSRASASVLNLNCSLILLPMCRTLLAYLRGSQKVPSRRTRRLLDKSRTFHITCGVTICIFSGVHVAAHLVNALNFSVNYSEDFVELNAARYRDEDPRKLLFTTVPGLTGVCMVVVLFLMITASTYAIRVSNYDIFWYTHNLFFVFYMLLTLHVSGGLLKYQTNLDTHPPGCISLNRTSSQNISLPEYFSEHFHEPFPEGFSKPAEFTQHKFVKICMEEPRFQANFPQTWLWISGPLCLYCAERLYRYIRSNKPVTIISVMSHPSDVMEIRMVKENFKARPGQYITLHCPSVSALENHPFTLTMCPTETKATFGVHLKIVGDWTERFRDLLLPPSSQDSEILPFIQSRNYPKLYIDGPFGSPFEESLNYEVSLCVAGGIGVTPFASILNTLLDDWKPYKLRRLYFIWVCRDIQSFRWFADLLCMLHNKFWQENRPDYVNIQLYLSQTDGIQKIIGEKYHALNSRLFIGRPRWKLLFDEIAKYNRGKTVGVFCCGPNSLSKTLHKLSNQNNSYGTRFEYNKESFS

With `C[C@@H]1C=CCC(=O)OC[C@H](C)C(=O)N2CCC[C@H]2C(=O)OC1`, the composite z-score in test [1] was 0.15; in [6], 0.245; in [7] it was -0.21; with Torsin-1A (Homo sapiens) [8], 3.08; in the test with Torsin-1A (Homo sapiens) [9], 2.85; in test [10] it was 2.33. In addition, in test [12], the composite z-score is -0.384. The z-score was 0.111 (inactive) in [2]; -0.736 (inactive) in test [3]; -0.264 (inactive) in test [4]; -0.0697 (inactive) in test [5]; 0.665 (inactive) in [11]; 0.29 (inactive) in [13]. Also, the z-score was 0.149 (inactive) in test [14]; 1.11 (inactive) in test [15]; 0.097 (inactive) in test [16]; -0.39 in test [17]; -0.49 (inactive) in [18]; 0.445 (inactive) in test [19]. In addition, the z-score in [20] is -0.764.

Regarding `COc1ccc(O[C@H]2C=C[C@@H](c3ccccc3)O[C@@H]2COC(=O)CCC(C)=NO[C@H](C)c2cn([C@@H]3COC[C@H]3O)nn2)cc1`, the composite z-score in test [1] was 0.276; in [6], 2.18; in [7], -0.103; in the test with Torsin-1A (Homo sapiens) [8], 0.249; with Torsin-1A (Homo sapiens) [9], 0.419; in test [10], 0.754. The compound further displayed a composite z-score in test [12] of -0.0501. The z-score is -3.36 (inactive) in test [2]; -1.39 (inactive) in [3]; 5.66 (inactive) in test [4]; 0.867 (inactive) in [5]; 0.451 (inactive) in test [11]; 5.05 (inactive) in test [13]. The z-score was 0.0624 (inactive) in test [14]; 1.63 (inactive) in test [15]; -0.908 (inactive) in test [16]; 0.607 in [17]; -4.13 (inactive) in test [18]; -0.691 (inactive) in [19]. The z-score in [20] is -4.98.

As for `CC(=O)OC[C@H]1O[C@H](CCON=C[C@@H](C)[C@H](OCc2ccccc2)C(C)C)C=C[C@@H]1OC(C)=O`, the composite z-score in test [1] was -0.0629; in [6], 0.133; in test [7] it was -0.199; with Torsin-1A (Homo sapiens) [8] it was 0.658; with Torsin-1A (Homo sapiens) [9] it was 0.284; in [10], 0.372. Besides, the composite z-score in test [12] is -0.313. Further, the z-score in test [2] was -0.305 (inactive); in test [3] it was 0.0966 (inactive); in [4], 1.16 (inactive); in test [5], 0.598 (inactive); in [11], -2.02 (inactive); in test [13], 1.25 (inactive). In addition, the z-score in test [14] is 0.412 (inactive); in [15], 1.01 (inactive); in test [16], 0.367 (inactive); in test [17], -0.297; in test [18] it was -0.953 (inactive); in test [19], -0.218 (inactive). Besides, the z-score in test [20] was -2.17.

As to `O=C1[C@H]2[C@H]3[C@H](O)[C@H](O)CC(=NOC[C@@H](O)COCc4ccco4)[C@H]3CC[C@H]2C(=O)N1Cc1ccc2c(c1)OCO2`, the composite z-score in test [1] is 0.138; in test [6], -0.405; in [7] it was -0.162; in the test with Torsin-1A (Homo sapiens) [8] it was 3.53; with Torsin-1A (Homo sapiens) [9], 3.17; in [10], 2.03. Besides, the composite z-score in [12] was -0.147. Besides, the z-score in test [2] was -0.012 (inactive); in test [3] it was 2.01 (inactive); in [4], -0.657 (inactive); in [5] it was 0.0952 (inactive); in test [11], 0.198 (inactive); in test [13], 8.99 (active). Also, the z-score is 1.02 (inactive) in test [14]; 0.107 (inactive) in [15]; 0.229 (inactive) in test [16]; -0.552 in test [17]; -0.377 (inactive) in test [18]; 0.718 (inactive) in [19]. Moreover, the z-score in test [20] turned out to be 0.00627.

For the compound `COC(=O)[C@@]1(Cc2ccc(F)cc2)[C@H]2c3cc(C(=O)N(C)C)n(Cc4ccc(OC)c(OC)c4)c3C[C@H]2CN1C(=O)c1ccccc1`, the composite z-score in test [1] is 0.702; in test [6], 0.319; in test [7], 0.351; with Torsin-1A (Homo sapiens) [8] it was 0.0209; in the test with Torsin-1A (Homo sapiens) [9] it was 0.1; in test [10], -0.715. The composite z-score in test [12] stood at 0.109. The z-score in test [2] was -3.26 (inactive); in [3], -0.642 (inactive); in test [4], 0.194 (inactive); in test [5], 0.426 (inactive); in [11] it was -1.19 (inactive); in [13], 0.933 (inactive). Further, the z-score was -0.512 (inactive) in [14]; 0.746 (inactive) in [15]; -1.37 (inactive) in test [16]; 2.19 in [17]; -3.29 (inactive) in [18]; -1.97 (inactive) in test [19]. In addition, the z-score in test [20] was -4.09.
